The list is not random: actives were taken first. Their share in the collection is about 2.8%.
Mcl1 Noxa PPI – Mcl-1/Noxa interaction inhibition; Q07820; TR-FRET Mcl-1/Noxa peptide binding, 2 h; inhibition, % at 21.7 µM; 1.5% of 220,000 active; AID 1022;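 active = compounds that cut the protein-peptide binding signal by more than 50% relative to plate controls in a single-dose test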;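 note: His-tagged Mcl-1 with rhodamine Noxa BH3 peptide and terbium anti-His antibody; 0% = Mcl-1 plus Noxa peptide wells and 100% = peptide-only wells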
Target sequence (Q07820 whole entry, looked up): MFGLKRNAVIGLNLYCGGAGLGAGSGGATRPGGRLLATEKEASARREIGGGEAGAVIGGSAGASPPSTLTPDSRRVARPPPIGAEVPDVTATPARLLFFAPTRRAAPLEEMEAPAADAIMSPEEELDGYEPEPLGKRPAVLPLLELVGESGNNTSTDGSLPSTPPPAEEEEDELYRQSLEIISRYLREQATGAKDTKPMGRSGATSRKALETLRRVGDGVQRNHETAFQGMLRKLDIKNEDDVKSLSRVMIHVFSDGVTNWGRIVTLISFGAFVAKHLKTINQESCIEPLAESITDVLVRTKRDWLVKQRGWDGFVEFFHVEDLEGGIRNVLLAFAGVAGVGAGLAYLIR
m-calpain inh – calpain II (pig) inhibition | purified calpain II, fluorogenic peptide substrate, 30 min | inhibition, % at 16 µM | 0.37% of 220,000 active;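 active = inhibition above about 50%, limit read from the data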
TNF necrop inh – inhibitors of TNF-alpha induced necroptosis in Jurkat FADD-/- cells; Jurkat FADD-/- TNF necroptosis rescue, ATP luminescence, 24 h; 0 = TNF only, 100 = no-TNF cells; activation (protection from cell death), % at 10 µM; 0.068% of 220,000 active; AID 463075;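 active = activation, meaning protection from cell death, of at least 50% relative to plate controls; inactive = activation below 50%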;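 note: necroptosis triggered by 40 ng/mL TNF-alpha added together with compound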
Mcl1 Bid PPI – Mcl-1/Bid interaction inhibition | Q07820 | TR-FRET Mcl-1/Bid-Dy647 peptide binding, 1536-well | inhibition, % at 21.7 µM | 0.97% of 220,000 active | AID 1021;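 active = compounds that cut the binding signal by more than half at the single screening dose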;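 note: His-tagged Mcl-1 with europium anti-His antibody binding Bid BH3 peptide; 0% = Mcl-1 plus peptide wells and 100% = peptide-only wells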
Mcl-1 Bim block – disrupts Bim peptide binding to human Mcl-1; inhibition, % at 10 µM; AID 1009; Q07820; Bead-based flow cytometry, Bim peptide-Mcl-1 binding; 0.1% of 190,000 active; in the data active = inhibition above about 40%;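 note: 0% = no compound tracer wells and 100% = peptide blocker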
zVAD death inh – blocks zVAD induced death of L929 cells. L929 zVAD necroptosis rescue, ATP luminescence, 24 h; with zVAD 60 µM. viability rescue, % at 10 µM. 0.38% of 220,000 active. AID 1377;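 active = activation, scaled between plate controls, above about 75%, limit read from the data; inactive = activation under that limit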;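 note: 0% = zVAD with DMSO and 100% = DMSO alone without zVAD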
Active calls of the source: *; . = no result shown.

SMILES	Mcl1 Noxa PPI	m-calpain inh	TNF necrop inh	Mcl1 Bid PPI	Mcl-1 Bim block	zVAD death inh
CCn1cc(C(=O)NCCCN2CCN(C)CC2)c(=O)c2cc(S(=O)(=O)N3CCc4ccccc4C3)ccc21	-4.2	-8.0	-7.4	-15.2	-4.0	-1.8
CCC1(C)Cc2c(sc3nnn(CC(=O)Nc4ccccc4C)c(=O)c23)CO1 (centres undefined)	53.5*	8.4	-5.0	18.6	0.0	0.0
CCCOC(=O)c1ccc(Oc2c(-c3ccc(OCC)cc3O)n[nH]c2C)cc1	3.9	36.9	1.4	20.7	-4.0	-0.2
FC(F)(F)c1ccc(Nc2nnnc3ccccc23)cc1	11.6	-5.3	0.1	-9.4	2.0	8.8
O=C(CN1C(=O)c2ccccc2C1=O)Nc1ccc(-c2nc3ccccc3o2)cc1	2.0	95.9*	-0.5	26.1	7.0	0.3
COc1ccc(-c2noc(-c3cccs3)n2)cc1OC	31.6	8.9	-0.2	58.1*	.	0.1
O=[N+]([O-])c1ccc2c(OCc3nnc(-c4ccccc4Br)o3)ncnc2c1	61.0*	-17.7	-3.2	6.2	.	0.6
CCN1C(=O)/C(=C\c2ccc(-c3ccc([N+](=O)[O-])cc3OC)o2)SC1=Nc1cccc(C(=O)O)c1	97.9*	27.7	-4.2	69.7*	-6.0	29.2
O=C(CSc1ccccn1)Nc1ccc2c(c1)C(=O)c1ccccc1C2=O	71.9*	-52.7	18.7	76.6*	0.0	0.5
O=S(=O)(Cc1ccccc1)NCC1CCCN(Cc2ccc3nonc3c2)C1 (centres undefined)	-4.4	0.1	1.6	-27.8	-10.0	-0.3
O=C(CO/N=C/c1ccc2c(c1)OCO2)Nc1cccc(Br)c1	-5.3	23.1	1.7	-5.5	-6.0	-0.1
CC(C)(C)c1nc(SCC(=O)c2ccccc2)c2ccccc2n1	-8.4	51.9*	-1.0	-2.1	3.0	3.8
CN(CCOc1ccc(NS(C)(=O)=O)cc1)CCc1ccc(NS(C)(=O)=O)cc1	1.1	12.0	.	84.3*	1.0	.
CC(C)N(Cc1nc(-c2ccc(Cl)cc2)no1)C(=O)CCCN1C(=O)c2ccccc2C1=O	3.0	65.4*	-1.1	1.5	-6.0	-1.3
CCOc1ccc(NC(=O)Cn2sc3nc(C)cc(C)c3c2=O)cc1	51.4*	-16.2	-10.0	-117.3	.	-1.1
O=C1OC(c2cccs2)=N/C1=C/c1ccc(-c2cccc(C(=O)O)c2)o1	95.8*	-31.6	-2.0	79.4*	4.0	2.4
COc1cc(/C=C(/NC(C)=O)C(=O)O)cc(Cl)c1OCc1ccc(Br)cc1	101.9*	-86.8	3.2	-18.6	.	-0.5
O=C(NNc1c2ccccc2nc2ccccc12)c1ccc(O)cc1	50.5*	4.6	2.3	-65.4	-4.0	0.9
CCn1c(COc2ccc(C)cc2)nnc1SCc1ccc(C#N)cc1	15.2	-4.1	1.3	-9.6	0.0	-0.1
Cc1c(C(=O)NCc2cccnc2)sc2nc(-c3ccc(F)cc3)cn12	3.1	78.2*	-8.4	-26.5	-6.0	5.0
COc1ccc2cc(C(=O)NCc3ccco3)c(=Nc3ccc(C(=O)O)cc3)oc2c1	1.2	-24.2	2.5	-17.9	0.0	44.9
O=C(CSc1ccsc1[N+](=O)[O-])N1CCN(c2ccccc2)CC1	64.7*	-53.5	3.2	4.7	-5.0	1.1
NC(=S)Nc1ccc(F)c(F)c1F	0.2	-18.4	1.5	-49.2	.	0.1
Cc1cc(C)c2c(=O)n(CC(=O)N3CCC(Cc4ccccc4)CC3)sc2n1	58.6*	-20.9	-5.9	-23.5	-8.0	0.4
CCN(c1ccc(NC(=O)COC(=O)c2cccs2)cc1)C(C)C	87.2*	18.5	1.4	-44.5	0.0	0.2
SMILES	Mcl1 Noxa PPI	m-calpain inh	TNF necrop inh	Mcl1 Bid PPI	Mcl-1 Bim block	zVAD death inh
CCOC(=O)C1=C(C)NC(=O)C(C(N)=O)C12CCCCC2 (centres undefined)	56.9*	-24.4	0.6	-9.3	-1.0	1.0
CC1CCCCC12NC(=O)N(CC(=O)Nc1sc3c(c1C(N)=O)CCC3)C2=O (centres undefined)	82.3*	-31.1	1.3	-60.8	-1.0	-1.3
O=C(COC(=O)c1cncc(Br)c1)NCCC1=CCCCC1	-3.8	-16.1	-1.1	-27.6	0.0	0.4
Cc1c(N/C(=N/S(=O)(=O)c2ccccc2)c2ccc(Cl)cc2)c(=O)n(-c2ccccc2)n1C	-4.2	-15.1	1.3	-26.1	-2.0	0.0
O=C(CSc1ccsc1[N+](=O)[O-])N1CCN(c2ccc(Cl)cc2)CC1	95.3*	-45.1	2.3	-0.9	-4.0	0.0
CC1=C2C(CCS2(=O)=O)CC2(C1)C(=O)OC(C)(C)OC2=O (centres undefined)	24.1	-12.8	-2.2	-10.5	66.0*	0.5
Cc1ccc(C)c(N2CCN(C(=O)C3CCCCN3S(=O)(=O)c3ccc(F)cc3)CC2)c1 (centres undefined)	-9.1	57.5*	2.7	-25.3	0.0	0.1
C=CCSc1nnc(NC(=O)CSc2nc3ccccc3o2)s1	30.6	-5.3	-1.8	-10.4	-1.0	-1.5
O=C(Nc1nc2ccccc2s1)C1=NN(c2ccccc2)C(=O)CC1	8.0	-23.3	1.2	-31.4	-4.0	0.3
CCOC(=O)C1CCCN(C(=O)COc2ccc(N(C)S(=O)(=O)c3ccc(F)cc3)cc2)C1 (centres undefined)	2.8	-11.3	0.8	-8.5	-2.0	0.0
Cc1cc(NC(=O)c2cc(C3CC3)on2)no1	-3.2	11.7	-0.2	-4.7	0.0	0.2
COc1ccc(S(=O)(=O)Nc2ccc(-n3cccc3)cc2)cc1	8.0	-2.8	6.9	-21.2	1.0	1.1
Cc1ccc(NCc2ccccc2O)cc1	7.2	13.4	12.2	-103.0	-1.0	2.1
O=C(O)CCC(=O)NNC(=O)c1cccs1	-0.1	0.0	-0.2	-14.9	0.0	1.9
CNc1cccc2c1C(=O)c1ccccc1C2=O	48.1	-7.5	0.2	4.5	-1.0	10.5
COc1cccc(NC(=O)c2cccc(C)c2[N+](=O)[O-])c1	15.4	-20.0	-1.5	-18.1	0.0	52.1
CCCn1c(SCC(=O)Nc2ccccc2Oc2ccccc2)n[nH]c1=O	9.1	15.6	-2.0	0.9	-2.0	-0.6
N=C1/C(=C\c2ccc(-c3cc(Cl)cc(Cl)c3)o2)C(=O)N=C2SC=C(c3ccccc3)N12	16.7	-33.3	0.3	-11.7	-1.0	0.9
c1ccc(CSc2nnc(-c3ccco3)o2)cc1	-27.5	-5.5	52.1*	-24.9	.	-0.7
O=[N+]([O-])c1cc(S(=O)(=O)N2CCCCC2)ccc1NCCCN1CCOCC1	53.6*	11.0	-0.5	-12.7	0.0	0.4
